Results taken from PubChem BioAssay AID1159580 (chemical genetic matrix, 2015).
Values joined by “and” are separate entries in the source; they are usually repeats but may differ in a detail not shown here. Equal values may be shown once. The campaign covered roughly 5,500 compounds. About 2,000 (36%) were called active. About 18% were inconclusive and are not listed. No stated cut-off is given here; in the data, active means normalized growth mostly below about 0.91 (no sharp cut-off); inconclusive means no clear call, values can overlap the other calls; inactive means mostly above about 0.92. This is one part of the list.

Assay: chemical genetic growth profiling, strain panel (AID 1159580);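 further: tested at 20 µM; growth read once vehicle control cultures reached saturation at 30 °C; 1 = growth at the plate median or of vehicle wells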
Conditions: S. cerevisiae deletion strains, growth OD

Measured: normalized growth

CCC[C@H](N[C@@H](C)C(=O)N1[C@H](C(=O)O)C[C@@H]2CCCC[C@@H]21)C(=O)OCC
inactive: locus YAL013W, strain DEP1, stronger effect = lower value 1.01 | locus YAL021C, strain ccr4, stronger effect = lower value 1.01 | locus YAL026C, strain drs2, stronger effect = lower value 1.01 | locus YAL030W, strain snc1, stronger effect = lower value 1.02 | locus YBL061C, strain skt5, stronger effect = lower value 1.01 | locus YBR009C, strain hhf1, stronger effect = lower value 1.01 | locus YBR021W, strain FUR4, stronger effect = lower value 1.03 | locus YBR023C, strain chs3, stronger effect = lower value 1.02 | locus YBR171W, strain sec66, stronger effect = lower value 1.02 | locus YBR229C, strain ROT2, stronger effect = lower value 1 | locus YBR231C, strain swc5, stronger effect = lower value 1.02 | locus YBR279W, strain paf1, stronger effect = lower value 1.01 | locus YCL011C, strain gbp2, stronger effect = lower value 1.01 | locus YCL016C, strain dcc1, stronger effect = lower value 1.01 | locus YCL029C, strain bik1, stronger effect = lower value 1.04 | locus YCL069W, strain vba3, stronger effect = lower value 1.02 | locus YCR088W, strain abp1, stronger effect = lower value 1.02 | locus YDL005C, strain med2, stronger effect = lower value 1.01 | locus YDL035C, strain GPR1, stronger effect = lower value 1.01 | locus YDL040C, strain nat1, stronger effect = lower value 1.01 | locus YDL074C, strain BRE1, stronger effect = lower value 1.02 | locus YDL101C, strain DUN1, stronger effect = lower value 1.01 | locus YDL134C, strain PPH21, stronger effect = lower value 1.01 | locus YDL185W, strain tfp1, stronger effect = lower value 1.02 | locus YDL192W, strain arf1, stronger effect = lower value 1.02 | locus YDR001C, strain nth1, stronger effect = lower value 1.01 | locus YDR069C, strain doa4, stronger effect = lower value 1.03 | locus YDR101C, strain arx1, stronger effect = lower value 1.01 | locus YDR137W, strain rgp1, stronger effect = lower value 0.99 | locus YDR150W, strain NUM1, stronger effect = lower value 1.02 | locus YDR159W, strain sac3, stronger effect = lower value 1.02 | locus YDR162C, strain NBP2, stronger effect = lower value 1.01 | locus YDR195W, strain ref2 1.04 | locus YDR297W, strain sur2, stronger effect = lower value 1.02 | locus YDR318W, strain mcm21, stronger effect = lower value 1.02 | locus YDR334W, strain swr1, stronger effect = lower value 1.01 | locus YDR335W, strain msn5, stronger effect = lower value 1.01 | locus YDR388W, stronger effect = lower value 1.03 | locus YDR392W, strain spt3, stronger effect = lower value 0.981 | locus YDR502C, strain sam2, stronger effect = lower value 1.01 | locus YEL003W, strain gim4, stronger effect = lower value 1.01 | locus YEL037C, strain rad23, stronger effect = lower value 1.02 | locus YEL061C, strain CIN8 (second series), stronger effect = lower value 1.01 | locus YEL061C, strain CIN8, stronger effect = lower value 1 | locus YER015W, strain faa2, stronger effect = lower value 1.01 | locus YER016W, strain bim1, stronger effect = lower value 1.02 | locus YER110C, stronger effect = lower value 1.02 | locus YER111C, strain swi4, stronger effect = lower value 1.02 | locus YER155C, strain BEM2 (second series), stronger effect = lower value 1.05 | locus YER155C, strain BEM2, stronger effect = lower value 1 | locus YER167W, strain BCK2, stronger effect = lower value 1.02 | locus YFR010W, strain ubp6, stronger effect = lower value 1.03 | locus YGL078C, strain dbp3, stronger effect = lower value 1.02 | locus YGL086W, strain mad1, stronger effect = lower value 1.02 | locus YGL167C, strain pmr1, stronger effect = lower value 1.02 | locus YGL173C, strain kem1, stronger effect = lower value 1.01 | locus YGL227W, strain vid30, stronger effect = lower value 1.02 | locus YGL240W, strain doc1, stronger effect = lower value 1.03 | locus YGL248W, strain PDE1, stronger effect = lower value 1.01 | locus YGL253W, strain hxk2, stronger effect = lower value 1.02 | locus YGR078C, strain PAC10, stronger effect = lower value 1.02 | locus YGR135W, strain pre9, stronger effect = lower value 1.01 | locus YGR229C, strain SMI1, stronger effect = lower value 1.02 | locus YGR252W, strain gcn5, stronger effect = lower value 1.01 | locus YHR013C, strain ard1, stronger effect = lower value 1.02 | locus YHR027C, strain rpn1, stronger effect = lower value 1.02 | locus YHR030C, strain SLT2, stronger effect = lower value 1.01 and 1 | locus YHR079C, strain IRE1 (second series), stronger effect = lower value 1.01 | locus YHR079C, strain IRE1, stronger effect = lower value 0.993 | locus YHR094C, strain hxt1, stronger effect = lower value 1.02 | locus YHR129C, strain ARP1, stronger effect = lower value 1.01 | locus YHR142W, strain chs7, stronger effect = lower value 1.03 | locus YHR200W, strain rpn10, stronger effect = lower value 1.03 | locus YIL066C, strain RNR3, stronger effect = lower value 1.02 | locus YIL073C, strain SPO22, stronger effect = lower value 1.03 | locus YIL125W, strain kgd1, stronger effect = lower value 1.02 | locus YIR030C, strain dcg1, stronger effect = lower value 1.01 | locus YJL092W, strain hpr5, stronger effect = lower value 1.01 | locus YJL095W, strain BCK1 (second series), stronger effect = lower value 1.02 | locus YJL095W, strain BCK1, stronger effect = lower value 1.01 and 1 | locus YJL115W, strain asf1, stronger effect = lower value 1.02 | locus YJL129C, strain trk1, stronger effect = lower value 1.01 | locus YJL134W, strain LCB3, stronger effect = lower value 1.02 | locus YJL154C, strain vps35, stronger effect = lower value 1.01 | locus YJL164C, strain tpk1, stronger effect = lower value 1.01 | locus YJL166W, strain qcr8, stronger effect = lower value 1.04 | locus YJL168C, strain set2, stronger effect = lower value 1.02 | locus YJL187C, strain SWE1 (second series), stronger effect = lower value 1.01 | locus YJL187C, strain SWE1, stronger effect = lower value 1.01 | locus YJR043C, strain POL32, stronger effect = lower value 1.01 | locus YJR066W, strain TOR1, stronger effect = lower value 0.96
